This is an account of results in PubChem BioAssay (NCATS).

Test [1] is described as follows: Drug repurposing screens with cells derived from glioblastoma tumor samples (AID 1345199). Further: nearly all actives have a fitted effect of over 40% in size. Further: potency means the concentration at half of the fitted maximal effect. On activity, negative = cell killing: on the % scale 0 is the no-effect control and ±100 the full control effect. Conditions: GBM patient neurospheres viability, ATP luminescence, 48 h. Put shortly:
(§1)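 Primary testing used CD133+ neurospheres from four GBM patients, seven concentrations, 48 h exposure and ATP-based viability; confirmation added three slower-growing patient lines.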

Another test concerns astro (control astrocytes). The test is described as above. Conditions: viability, ATP luminescence, 48 h; series mostly up to 45.9 µM. Put shortly: as §1
The nature of test [2]: qHTS assay to identify inhibitors of the type 1 interferon - major histocompatibility complex class I in skeletal muscle: Counter screen cell viability and HiBit confirmation (AID 1347412). Further: potency means the concentration at half of the fitted maximal effect. On activity change, negative = inhibition: on the % scale 0 is the no-effect control and ±100 the full control effect. On all read-outs here: nearly all actives have a fitted effect of over 60% in size. The note with it: iHSKM muscle cells + IFN-b, HiBiT or CellTiter-Glo, 24 h; for activity change, negative = inhibition: at 45.9 µM (top of the series). The gist of the method:
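Luminescence read-out: Nano-Glo HiBiT lytic signal from C-terminally HiBiT-tagged HLA-B in CRISPR-edited human myoblasts, plus CellTiter Glo ATP as viability counter screen. IFN-beta 4.0 ng/ml; 24 hrs treatment at 37 C, 5% CO2.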

Test [3] addresses Nuclear receptor subfamily 1 group I member 2 (Rattus norvegicus) (UniProt Q9R1A7). The test is described as follows: qHTS assay for small molecule activators of the rat pregnane X receptor (rPXR) signaling pathway (AID 651751; call rule not given here; further: 0% is about no effect). The note with it: rPXR reporter cells, luciferase (One-Glo), 24 h.
Test [4] in a line: qHTS assay for small molecule activators of the human pregnane X receptor (PXR) signaling pathway (AID 720659; call rule not given here; further: 0% is about no effect). The note with it: DPX-2 HepG2 CYP3A4-luciferase, 24 h; series mostly up to 92.3 µM.
The mark [5] stands for this setting: at 45.9 µM (top of the series), tumour line B.
The mark [6] stands for this setting: at 46.1 µM (top of the series), tumour line C.
Where [7] appears, read: at 45.9 µM (top of the series), tumour line D.

“And” between values parts separate entries of the source, which are not always exact repeats. Equal entries are not always repeated. A number with no mark means an inactive call. Inconclusive results are not listed. The source made the active and inactive calls. Unless noted, the call rests on the fitted dose curve; in most records, active means well fitted curve in the direction sought with a large enough effect; inconclusive means small, poorly fitted or top-dose-only effect, or another doubt; inactive means no such curve, though single readings can be large; an effect the other way counts as inactive or inconclusive. Where a SMILES comes first, the peptide text is derived from it. Bridges are numbered along the chain shown (N, C = ends). [ ]: non-standard residue; d: D form. The star is where a group is joined. X2 = CC[C@H](C)CCCCC(=O)*; Dab = NCC[C@H](N)C(=O)O

Sequence of Nuclear receptor subfamily 1 group I member 2 (Rattus norvegicus) (Q9R1A7 whole entry, looked up): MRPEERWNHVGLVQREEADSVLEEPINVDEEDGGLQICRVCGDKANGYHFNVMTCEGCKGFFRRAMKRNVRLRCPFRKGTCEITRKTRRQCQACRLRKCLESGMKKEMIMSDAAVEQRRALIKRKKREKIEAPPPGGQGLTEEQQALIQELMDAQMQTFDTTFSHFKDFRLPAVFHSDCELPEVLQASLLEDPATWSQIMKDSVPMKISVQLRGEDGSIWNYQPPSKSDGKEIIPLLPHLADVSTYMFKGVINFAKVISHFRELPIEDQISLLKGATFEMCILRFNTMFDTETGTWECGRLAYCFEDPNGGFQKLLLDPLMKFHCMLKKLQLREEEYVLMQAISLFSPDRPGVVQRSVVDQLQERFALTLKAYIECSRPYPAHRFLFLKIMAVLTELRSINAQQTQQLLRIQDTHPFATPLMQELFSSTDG

As to `CC(C)(C)CC(=O)OCC(=O)[C@@]12OC(C)(C)O[C@@H]1C[C@H]1[C@@H]3CCC4=CC(=O)C=C[C@]4(C)[C@@]3(F)[C@@H](O)C[C@@]12C`, the activity, negative = cell killing is -19.8% in test [1] (setting [5]) and -0.929% in test [1] (setting [6]). In addition, the Potency result in the test on astro is “inactive”.
Take `CCCOc1ccc2nc(NC(=O)OC)sc2c1`: in test [1] (setting [6]), the activity, negative = cell killing is -26.8%. Moreover, the Potency was 8.91 µM (active) in test [1] (tumour line A), 10 µM (active) in test [1] (tumour line D) and 6.31 µM (active) in the test with astro.
Regarding `CN1CC(O)c2cc(N=NC(N)=O)c(O)cc21` (stereo not given), the activity, negative = cell killing in test [1] (setting [5]) was -10.8%; in test [1] (at 46 µM (top of the series), tumour line A) it was -26.7%; in test [1] (setting [6]), 26.2%. The Potency result with astro is “inactive”.
With `NCCCNCCCCNC(=O)C(O)NC(=O)CCCCCCN=C(N)N` (stereo not given), the activity, negative = cell killing was -10.7% in test [1] (setting [5]) and -21.3% in test [1] (setting [6]). The Potency entry with astro is “inactive”.
Consider `O=C(O)c1ccccc1[O-].O=C(O)c1ccccc1[O-].[Zn+2]`, for which the activity, negative = cell killing in test [1] (setting [5]) was -5.99%; in test [1] (setting [7]), -6.7%; in test [1] (setting [6]) it was -14.8%. Also, the Potency result with astro was “inactive”.
For `CCCCCCCCCCCCCCCCCC(=O)OCCO`, in that order: -18.6%, -21.2%, -6.14% and “inactive”.
Regarding `CCC(C)[C@H]1O[C@]2(C=C[C@@H]1C)C[C@@H]1C[C@@H](C/C=C(\C)[C@@H](O[C@H]3C[C@H](OC)[C@@H](O[C@H]4C[C@H](OC)[C@H](NC(C)=O)[C@H](C)O4)[C@H](C)O3)[C@@H](C)/C=C/C=C3\CO[C@@H]4[C@H](O)C(C)=C[C@@H](C(=O)O1)[C@]34O)O2` (stereo not given in full), the Potency with astro was 6.31 µM (active) and 20 µM (active).
As for `CC(C(=O)O)c1ccc(C2CCCCC2)c2ccccc12` (stereo not given), the activity, negative = cell killing in test [1] (setting [5]) is -3.21%; in test [1] (setting [7]), -15.4%; in test [1] (setting [6]), -7.75%. Moreover, the Potency result with astro was “inactive”.
Regarding `COc1ccc(CNc2nc(N(CCO)CCO)nc3c2ncn3C(C)C)cc1`, the Potency in test [2] (HiBiT) was 5.57 µM (active). For the same molecule, the activity change, negative = inhibition in test [2] (Viability) is 13%.
As to `COC(=O)C[C@](O)(CCCC(C)(C)O)C(=O)O[C@@H]1C(OC)=CC23CCCN2CCc2cc4c(cc2[C@H]13)OCO4` (stereo not given in full), the Potency in the test with astro was 1.12 µM (active).
For `COc1ccc(C2NC(=S)N3C(c4ccc(OC)c(OC)c4)NC(=S)N23)cc1OC` (stereo not given), the activity, negative = cell killing is -19.2% in test [1] (setting [5]), -8.84% in test [1] (setting [7]) and 3.81% in test [1] (setting [6]). In addition, the Potency entry in the test on astro is “inactive”.
Turning to `COCCNCc1ccc(-c2cc3nccc(Oc4ccc(NC(=O)C5(C(=O)Nc6ccc(F)cc6)CC5)cc4F)c3s2)nc1`, the Potency in test [2] (Viability) was 31.3 µM (active).
Take `COc1ccc(CNCC(O)COc2ccc3[nH]c(=O)ccc3c2)cc1OC` (stereo not given): the activity, negative = cell killing in test [1] (setting [5]) was -3.95%; in test [1] (setting [7]), -26.6%; in test [1] (setting [6]), 15.6%. The Potency entry with astro was “inactive”.
`CCCCCCCC/C=C\CCCCCCCC(=O)OC[C@@H](O)[C@H]1OC[C@H](O)[C@H]1O`: the activity, negative = cell killing in test [1] (setting [5]) is -4.65%; in test [1] (setting [7]), 1.42%. In addition, the Potency entry in the test with astro was “inactive”. Moreover, the max response in test [3] is 1.88%. Further, the result in test [4] was inactive.
Regarding `CCOC(=O)COc1ccc2c(=O)cc(-c3ccccc3)oc2c1`, the activity, negative = cell killing in test [1] (setting [7]) was -18.4%; in test [1] (setting [6]), -1.42% and -17.4%. The Potency entry with astro was “inactive”.
As to `CON=C1C[C@]2(C[C@@H]3C[C@@H](C/C=C(\C)C[C@@H](C)/C=C/C=C4\CO[C@@H]5[C@H](O)C(C)=C[C@@H](C(=O)O3)[C@]45O)O2)O[C@H](/C(C)=C/C(C)C)[C@H]1C`, the Potency in the test with astro was 17.8 µM (active) and 20 µM (active).
As for `CCCCCCCCCCCCCCCC(=O)OC[C@H](O)[C@H]1OC(=O)C(O)=C1O`, the activity, negative = cell killing is -21.6% in test [1] (setting [5]) and -24.1% in test [1] (setting [7]). In the test with astro, the Potency entry is “inactive”.
With `C=CCNC1=C2C[C@@H](C)C[C@H](OC)[C@H](O)[C@@H](C)/C=C(\C)[C@H](OC(N)=O)[C@@H](OC)/C=C\C=C(/C)C(=O)NC(=CC1=O)C2=O`, the Potency is 1.26 µM (active) in the test with astro and 0.0701 µM (active) in test [2] (HiBiT).
In the case of `CC1=C(C(=O)OCCN(Cc2ccccc2)c2ccccc2)C(c2cccc([N+](=O)[O-])c2)C(P2(=O)OCC(C)(C)CO2)=C(C)N1` (stereo not given), the activity, negative = cell killing in test [1] (setting [5]) is 19%. Moreover, in the test on astro, the Potency result is “inactive”.
Consider `CC(CC(c1ccccc1)c1ccccc1)NC(C)(C)C` (stereo not given), for which the Potency entry in the test with astro was “inactive”.
`Cc1ccc(/C(=C\CN2CCCC2)c2cccc(/C=C/C(=O)O)n2)cc1`: the activity, negative = cell killing in test [1] (setting [6]) was -12.4%. Moreover, the Potency in test [1] (tumour line A) is 35.5 µM (active); in the test with astro, 22.4 µM (active).
On to `COc1cc([C@@H]2c3cc4c(cc3C(O[C@@H]3O[C@@H]5COC(c6cccs6)O[C@H]5[C@H](O)[C@H]3O)C3COC(=O)[C@@H]32)OCO4)cc(OC)c1O` (stereo not given in full), for which, in the test on astro, the Potency is 12.6 µM (active).
With `c1ccc2c(CCC3CCNCC3)c[nH]c2c1`, the Potency result with astro was “inactive”.
As for `COC(=O)Nc1cc(Nc2cc(NC3CC3)c3ncc(C#N)n3n2)c(Cl)c(N2CCN(C)CC2)c1`, the Potency is 7.01 µM (active) in test [2] (HiBiT) and 17.6 µM (active) in test [2] (Viability).
Consider `CO[C@H]1C[C@H](O[C@H]2[C@H](C)O[C@@H](O[C@@H]3/C(C)=C/C[C@@H]4C[C@@H](C[C@]5(C=C[C@H](C)[C@@H](C6CCCCC6)O5)O4)OC(=O)[C@@H]4C=C(C)[C@@H](O)[C@H]5OC/C(=C\C=C\[C@@H]3C)[C@]54O)C[C@@H]2OC)O[C@@H](C)[C@@H]1O`, for which, in the test with astro, the Potency was 17.8 µM (active).
`N#Cc1ccnc(Nc2cc(C3CCN(C4COC4)CC3)cc(N3CCC(F)(F)C3)n2)c1`: in test [2] (HiBiT), the Potency was 3.52 µM (active).
Take `CC[C@H](C)CCCCC(=O)N[C@@H](CCN)C(=O)N[C@H](C(=O)N[C@@H](CCN)C(=O)N[C@H]1CCNC(=O)[C@H]([C@@H](C)O)NC(=O)[C@H](CCN)NC(=O)[C@H](CCN)NC(=O)[C@H](CC(C)C)NC(=O)[C@@H](CC(C)C)NC(=O)[C@H](CCN)NC1=O)[C@@H](C)O` (X2-[Dab]T[Dab][Dab][Dab][dL]L[Dab][Dab]T; lactam 4-C): the activity, negative = cell killing in test [1] (setting [5]) is 6.46%; in test [1] (setting [7]), 12.6%; in test [1] (setting [6]), -10.4%. The Potency entry in the test on astro is “inactive”.
`Cc1c(O)cc2c(c1C)O[C@](C)(CCC[C@H](C)CCC[C@H](C)CCCC(C)C)CC2`: in the test on astro, the Potency result is “inactive”.
With `NC(=O)c1cnc(N[C@@H]2CCCC[C@@H]2N)nc1Nc1cccc(-n2nccn2)c1`, in test [2] (Viability), the activity change, negative = inhibition is -17.1%.
As to `C[C@H](/C=C/[C@H](C)C(C)(C)O)[C@H]1CC[C@H]2/C(=C/C=C3C[C@@H](O)C[C@H](O)C3)CCC[C@]12C`, the Potency result in the test on astro was “inactive”.
Regarding `NC(=O)c1ccccc1Nc1ccnc(Nc2cccc(O)c2)n1`, in test [2] (HiBiT), the Potency was 4.97 µM (active).
Turning to `COC(C)=O`, the activity, negative = cell killing in test [1] (setting [5]) is -2.89%; in test [1] (setting [7]), 6.97%; in test [1] (setting [6]), 7.29%. In addition, in the test with astro, the Potency entry was “inactive”. In addition, the max response in test [3] is 5.57%. Besides, the molecule was called inactive in test [4].
For `C/C=C1\NC(=O)[C@H]2CSSCC/C=C/[C@H](CC(=O)N[C@H](C(C)C)C(=O)N2)OC(=O)C(C(C)C)NC1=O` (stereo not given in full), the Potency in the test on astro was 0.708 µM (active).
For `CCN(CC)c1ccc(C(=C2C=CC(=[N+](CC)CC)C=C2)c2ccccc2)cc1`, the Potency in the test with astro is 2 µM (active).
For the molecule `O=C(O)c1cccc(/C=C2/C[C@@H]3[C@@H](/C=C/[C@@H](O)C4CCCCC4)[C@H](O)C[C@@H]3O2)c1`, the values for the activity, negative = cell killing in test [1] (setting [5]), in test [1] (setting [7]) and in test [1] (setting [6]) were -4.9%, -11.8% and -8.79%, respectively. For the same molecule, the Potency result with astro is “inactive”.
